Where “and” joins values, the source holds several entries; their conditions need not be identical. Identical values can stand only once. Results filed as inconclusive are left out. A structure can be active in one record and inactive in another. Calls of active or inactive are those of the source. Calls follow the shape of the dose curve; as a rule, active = well fitted curve in the direction sought with a large enough effect in the repeat runs; inconclusive = weak or mixed curves; inactive = no such curve, though single readings can be large; an effect the other way counts as inactive or inconclusive.
Experiments:
[1] = Human pregnane X receptor (PXR) small molecule agonists, qHTS cell viability counter screen (AID 1346977); also: nearly all actives have a fitted effect of over 50% in size
Method in brief: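 PXR-Luc HepG2, 2,000 cells/well, 5% charcoal-stripped FBS; 5hr settle; cpd 24hr, 37C/5% CO2; CellTiter-Fluor at 23hr, read 1hr later (fluorescence).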

[2] = Caspase-3/7 induction in CHO-K1 cells by small molecules, qHTS cell viability counter screen (AID 1346979); also: nearly all actives have a fitted effect of over 35% in size; also: potency is read from the fitted curve at half-maximal effect
Method in brief: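 Cells (CHO-K1, wild type) are plated at 1,500 per well and incubated 5hr. Test compounds in DMSO are then pinned in, followed by 16hr at 37C and 5% CO2. Viability is read by CellTiter-Fluor fluorescence after 1hr.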

[3] = Caspase-3/7 induction in CHO-K1 cells by small molecules, qHTS assay (AID 1346980); also: nearly all actives have a fitted effect of over 15% in size
Method in brief: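 Luminescent Caspase-Glo 3/7 read (30min, room temperature) quantified apoptosis induction. Cells were wild-type CHO-K1, treated with compound for 17hr at 37 C and 5% CO2.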

[4] = Caspase-3/7 induction in HepG2 cells by small molecules, qHTS cell viability counter screen (AID 1346981); also: nearly all actives have a fitted effect of over 30% in size; also: potency is read from the fitted curve at half-maximal effect
Method in brief: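 Cell viability is measured as a cytotoxicity counter screen alongside the Caspase-Glo 3/7 readout in identical wells. Wild-type HepG2 cells are treated with test compounds for 16 hr at 37 C before CellTiter-Fluor addition and a 1-hr incubation.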

[5] = target: Nuclear receptor subfamily 1 group I member 2 (Homo sapiens) (UniProt O75469); test: Human pregnane X receptor (PXR) small molecule agonists, qHTS assay (AID 1346982); also: nearly all actives have a fitted effect of over 35% in size
Method in brief: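 Cells: HepG2 stably carrying PXR-Luc. Medium held 5% charcoal-stripped FBS. Compounds in DMSO added after 5 hr plating, incubated 24 hr, then luminescence quantified with ONE-Glo.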

[6] = target: Cytochrome P450 2D6 (Homo sapiens) (UniProt P10635); test: Cytochrome P450 Family 2 Subfamily D Member 6 (CYP2D6) small molecule antagonists: luciferase reporter qHTS assay (AID 1671196); also: nearly all actives have a fitted effect of over 50% in size; also: potency is read from the fitted curve at half-maximal effect
Method in brief: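 Enzyme and proluciferin substrate were first combined with test chemical for 10 min at room temperature. Adding NADPH regeneration solution started a 1 h reaction, stopped with luciferin detection reagent and read by luminescence 20 min later.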

[7] = target: Nuclear receptor subfamily 1 group I member 2 (Rattus norvegicus) (UniProt Q9R1A7); test: Rat pregnane X receptor (rPXR) activation by small molecules, qHTS assay (AID 1346983); conditions: rPXR luciferase reporter cells, One-Glo luminescence, 24 h; stronger effect = higher value; also: nearly all actives have a fitted effect of over 20% in size
Method in brief: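 Luminescent readout (One-Glo luciferase, 30 min room temperature) followed 24 hr compound treatment at 37 C of rPXR cells plated 2,000 per well and preincubated 5hr; qHTS format with compounds delivered in DMSO.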

[8] = target: Nuclear receptor subfamily 1 group I member 2 (Homo sapiens) (UniProt O75469); test: CYP3A4 induction through human pregnane X receptor (PXR) by small molecules, qHTS assay (AID 1346984); also: nearly all actives have a fitted effect of over 40% in size; also: potency is read from the fitted curve at half-maximal effect
Method in brief: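 Quantitative HTS in DPX-2 cells, i.e. HepG2 transfected with PXR response element and CYP3A4-promoter luciferase. Compounds in DMSO incubated 24hr at 37C; then P450-Glo CYP3A4 substrate, 3uM final, 3hr; One-Glo luminescence.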

[9] = target: Nuclear receptor subfamily 1 group I member 2 (Homo sapiens) (UniProt O75469); test: Human pregnane X receptor (PXR) activation by small molecules, qHTS assay (AID 1346985); also: nearly all actives have a fitted effect of over 40% in size
Method in brief: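 DPX-2 cells (HepG2 co-transfected with a PXR response element and a CYP3A4-promoter luciferase construct) were seeded at 2,000 per well, rested 5 hr at 37C, then exposed to DMSO-dissolved compounds for 24 hr. Activation was read as luciferase luminescence.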
% is scaled to controls: 0 for no effect and ±100 for the full control effect.

Cytochrome P450 2D6 (Homo sapiens), sequence (P10635 whole entry, looked up): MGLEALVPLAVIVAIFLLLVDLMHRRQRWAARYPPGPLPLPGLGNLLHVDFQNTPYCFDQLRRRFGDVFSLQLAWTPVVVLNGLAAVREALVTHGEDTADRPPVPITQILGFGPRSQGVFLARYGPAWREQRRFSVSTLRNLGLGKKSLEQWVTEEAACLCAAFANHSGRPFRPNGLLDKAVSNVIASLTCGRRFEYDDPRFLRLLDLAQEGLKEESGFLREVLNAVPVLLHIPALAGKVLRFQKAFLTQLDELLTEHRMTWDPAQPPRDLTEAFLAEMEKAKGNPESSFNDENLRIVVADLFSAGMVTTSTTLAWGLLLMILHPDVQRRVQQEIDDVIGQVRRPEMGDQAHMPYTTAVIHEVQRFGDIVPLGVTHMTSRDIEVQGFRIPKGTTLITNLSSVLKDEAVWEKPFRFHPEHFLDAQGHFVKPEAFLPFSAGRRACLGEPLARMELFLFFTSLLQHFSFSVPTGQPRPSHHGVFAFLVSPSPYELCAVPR
Nuclear receptor subfamily 1 group I member 2 (Rattus norvegicus), sequence (Q9R1A7 whole entry, looked up): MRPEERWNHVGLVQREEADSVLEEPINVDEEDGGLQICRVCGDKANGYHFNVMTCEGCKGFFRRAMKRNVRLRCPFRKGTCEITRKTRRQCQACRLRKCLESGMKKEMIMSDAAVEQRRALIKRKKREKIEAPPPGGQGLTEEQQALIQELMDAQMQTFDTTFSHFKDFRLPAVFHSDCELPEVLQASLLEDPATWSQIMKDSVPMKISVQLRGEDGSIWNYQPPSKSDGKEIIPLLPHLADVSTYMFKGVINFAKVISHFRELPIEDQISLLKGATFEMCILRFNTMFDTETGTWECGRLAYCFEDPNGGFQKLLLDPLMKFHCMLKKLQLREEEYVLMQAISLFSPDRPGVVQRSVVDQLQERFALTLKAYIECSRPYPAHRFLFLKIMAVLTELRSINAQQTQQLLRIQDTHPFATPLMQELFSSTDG
Nuclear receptor subfamily 1 group I member 2 (Homo sapiens), sequence (O75469 whole entry, looked up): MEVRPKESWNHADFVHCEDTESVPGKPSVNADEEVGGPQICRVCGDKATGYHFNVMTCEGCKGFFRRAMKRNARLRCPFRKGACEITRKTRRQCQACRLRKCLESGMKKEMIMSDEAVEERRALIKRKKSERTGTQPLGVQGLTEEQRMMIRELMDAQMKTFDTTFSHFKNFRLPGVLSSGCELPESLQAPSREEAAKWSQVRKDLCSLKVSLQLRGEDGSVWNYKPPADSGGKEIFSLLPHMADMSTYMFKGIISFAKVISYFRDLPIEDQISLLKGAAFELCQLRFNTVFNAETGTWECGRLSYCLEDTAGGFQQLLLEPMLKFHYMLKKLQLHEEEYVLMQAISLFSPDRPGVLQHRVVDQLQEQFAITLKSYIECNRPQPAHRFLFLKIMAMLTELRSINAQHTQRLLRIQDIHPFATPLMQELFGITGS

O=C(O)c1ccc(C(=O)O)c(C(=O)O)c1
inactive: Potency [1] | Potency [2] | outcome [3] | Potency [4] | Potency [5] | Potency [6]

CC(C)CC(=O)CC(C)CC(C)C (configuration not stated)
inactive: Potency [1] | Potency [2] | outcome [3] | Potency [4] | Potency [5] | Potency [6]

NCCNCCN
inactive: Potency [1] | Potency [2] | outcome [3] | Potency [4] | Potency [5]
active: Potency [6] 63.5 µM

CC(C)(C#N)c1cc(Cn2cncn2)cc(C(C)(C)C#N)c1
inactive: Potency [1] | Potency [2] | outcome [3] | Potency [4] | max activation [7] 0.273% | Potency [6]

CC1(C)NC(=O)NC1=O
inactive: Potency [1] | Potency [2] | outcome [3] | Potency [4] | Potency [5] | Potency [6]

CCCCCCCO
inactive: Potency [1] | Potency [2] | outcome [3] | Potency [4] | Potency [5] | Potency [6]

CN(C)CCOC(=O)COc1ccc(Cl)cc1
inactive: Potency [1] | outcome [3] | Potency [4] | max activation [7] -3.66% | Potency [8] | outcome [9]
active: Potency [6] 35.5 µM and 30.9 µM

C=C(C)[C@H]1CC=C(C)C(=O)C1
18.2 µM (active) and inactive: Potency [6]
inactive: Potency [1] | Potency [2] | outcome [3] | Potency [4] | Potency [5]

Brc1ccc(Br)c(Br)c1
inactive: Potency [1] | Potency [2] | outcome [3] | Potency [4] | Potency [6]

C=C(C)CNCC
31.2 µM (active) and inactive: Potency [6]
inactive: Potency [1] | Potency [2] | outcome [3] | Potency [4]

OCc1ccccc1
inactive: Potency [1] | Potency [2] | outcome [3] | Potency [4] | Potency [5] | max activation [7] -0.795% | Potency [8] | outcome [9] | Potency [6]

CCCCCCC=O
inactive and 17.8 µM (active): Potency [6]
inactive: Potency [1] | Potency [2] | outcome [3] | Potency [4]

CCCCCCCC=O
inactive: Potency [1] | Potency [2] | outcome [3] | Potency [4] | Potency [5] | Potency [6]

CC1(C)CC(N)CC(C)(CN)C1 (configuration not stated)
inactive: Potency [1] | Potency [2] | outcome [3] | Potency [4]
36.1 µM (active) and inactive: Potency [6]

C=CCCCCCCCCC(=O)O
inactive: Potency [1] | Potency [2] | outcome [3] | Potency [4] | Potency [5] | max activation [7] -1.23% | Potency [8] | outcome [9] | Potency [6]

CC(=O)CCC=C(C)C
inactive: Potency [1] | Potency [2] | outcome [3] | Potency [4] | Potency [5] | Potency [6]

CCNC(=S)NCC
inactive: Potency [1] | Potency [2] | outcome [3] | Potency [4] | Potency [6]

CN1C(=O)CC[C@H]1c1cccnc1
inactive: Potency [1] | Potency [2] | outcome [3] | Potency [4] | max activation [7] -3.2%

O=C1C(c2[nH]c3ccccc3c2O)=Nc2ccccc21
inactive: Potency [1] | Potency [2] | outcome [3] | Potency [4] | Potency [5] | max activation [7] 3.64% | outcome [9] | Potency [6]
active: Potency [8] 0.891 µM

C[C@]12CC[C@@H]3c4ccc(O)cc4CC[C@H]3[C@@H]1C[C@@H](O)[C@@H]2O
inactive: Potency [1] | Potency [2] | outcome [3] | Potency [4] | max activation [7] -0.315% | Potency [8] | outcome [9] | Potency [6]

N[C@H](Cc1c[nH]c2ccccc12)C(=O)O
inactive: Potency [1] | Potency [2] | outcome [3] | Potency [4] | Potency [5] | max activation [7] -2.63% | outcome [9] | Potency [6]

OCc1cccc(Oc2ccccc2)c1
active: Potency [6] 28.7 µM
inactive: Potency [1] | Potency [2] | outcome [3] | Potency [4]

OC1C(O)C(O)C(O)C(O)C1O (configuration not stated)
inactive: Potency [1] | Potency [2] | outcome [3] | Potency [4] | Potency [5] | max activation [7] -0.165% | Potency [8] | outcome [9] | Potency [6]

CN(C)c1ccc(O)c2c1C[C@H]1C[C@H]3[C@H](N(C)C)C(=O)C(C(N)=O)=C(O)[C@@]3(O)C(=O)C1=C2O
inactive: Potency [1] | outcome [3] | Potency [5] | max activation [7] -2.35% | Potency [8] | outcome [9] | Potency [6]
active: Potency [2] 68.6 µM and 29.8 µM | Potency [4] 54.5 µM and 29.8 µM

O=C1CCCC1
inactive: Potency [1] | Potency [2] | outcome [3] | Potency [4] | Potency [6]

CC(O)CC(C)(C)O (configuration not stated)
inactive: Potency [1] | Potency [2] | outcome [3] | Potency [4] | Potency [6]

CCO[Si](CCC#N)(OCC)OCC
inactive: Potency [1] | Potency [2] | outcome [3] | Potency [4] | Potency [6]

CC(C)=CCl
inactive: Potency [1] | Potency [2] | outcome [3] | Potency [4] | Potency [5]
10.1 µM (active) and inactive: Potency [6]

CCOC(=O)n1ccn(C)c1=S
inactive: Potency [1] | Potency [2] | outcome [3] | Potency [4] | Potency [5] | max activation [7] -4.98% | Potency [8] | outcome [9] | Potency [6]
